From ChEMBL document CHEMBL1961873, “Compounds: GSK PKIS; Assays: Nanosyn kinase panel” (2012) come the findings set out here.

For assay [1], the target named is Serine/threonine-protein kinase MRCK alpha (Homo sapiens) (UniProt Q5VT25). Particulars: at 0.1 µM.
Assay [2] shares this target. To be noted: at 1 µM.
Assay [3] deals with Serine/threonine-protein kinase MRCK beta (Homo sapiens) (UniProt Q9Y5S2). To be noted: at 0.1 µM.
Assay [4] has the same target. To be noted: at 1 µM.
For assay [5], the target named is Ribosomal protein S6 kinase alpha-5 (Homo sapiens) (UniProt O75582). To be noted: at 0.1 µM.
Sequence of Ribosomal protein S6 kinase alpha-5 (Homo sapiens) (O75582 whole entry, looked up): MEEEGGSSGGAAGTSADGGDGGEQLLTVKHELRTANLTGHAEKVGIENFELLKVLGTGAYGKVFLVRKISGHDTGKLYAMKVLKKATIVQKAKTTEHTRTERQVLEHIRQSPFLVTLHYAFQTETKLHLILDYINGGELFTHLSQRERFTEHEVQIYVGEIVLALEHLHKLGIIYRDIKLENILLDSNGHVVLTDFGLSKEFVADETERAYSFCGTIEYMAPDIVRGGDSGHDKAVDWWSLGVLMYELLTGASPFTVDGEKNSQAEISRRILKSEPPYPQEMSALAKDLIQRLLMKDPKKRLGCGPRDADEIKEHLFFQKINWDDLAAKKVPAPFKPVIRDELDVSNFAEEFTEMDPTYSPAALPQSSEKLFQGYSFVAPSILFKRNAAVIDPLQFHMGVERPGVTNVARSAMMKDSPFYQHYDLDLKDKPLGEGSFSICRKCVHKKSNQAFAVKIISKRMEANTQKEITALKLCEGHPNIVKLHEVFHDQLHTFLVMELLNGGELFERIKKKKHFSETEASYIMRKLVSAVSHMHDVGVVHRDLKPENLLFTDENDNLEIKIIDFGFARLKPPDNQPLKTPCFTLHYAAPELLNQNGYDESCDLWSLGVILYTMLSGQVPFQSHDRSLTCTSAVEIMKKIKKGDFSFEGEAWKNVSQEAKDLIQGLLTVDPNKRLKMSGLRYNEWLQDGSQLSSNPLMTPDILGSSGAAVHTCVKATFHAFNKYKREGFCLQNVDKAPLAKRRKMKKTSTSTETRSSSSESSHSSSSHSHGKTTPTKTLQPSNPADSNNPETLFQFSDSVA
Assay [6] has the same target. To be noted: at 1 µM.
In assay [7] the target is Ribosomal protein S6 kinase alpha-4 (Homo sapiens) (UniProt O75676). Particulars: at 0.1 µM.
Assay [8] has the same target. To be noted: at 1 µM.
The target of assay [9] is Ribosomal protein S6 kinase beta-1 (Homo sapiens) (UniProt P23443). Particulars: at 0.1 µM.
Sequence of Ribosomal protein S6 kinase beta-1 (Homo sapiens) (P23443 whole entry, looked up): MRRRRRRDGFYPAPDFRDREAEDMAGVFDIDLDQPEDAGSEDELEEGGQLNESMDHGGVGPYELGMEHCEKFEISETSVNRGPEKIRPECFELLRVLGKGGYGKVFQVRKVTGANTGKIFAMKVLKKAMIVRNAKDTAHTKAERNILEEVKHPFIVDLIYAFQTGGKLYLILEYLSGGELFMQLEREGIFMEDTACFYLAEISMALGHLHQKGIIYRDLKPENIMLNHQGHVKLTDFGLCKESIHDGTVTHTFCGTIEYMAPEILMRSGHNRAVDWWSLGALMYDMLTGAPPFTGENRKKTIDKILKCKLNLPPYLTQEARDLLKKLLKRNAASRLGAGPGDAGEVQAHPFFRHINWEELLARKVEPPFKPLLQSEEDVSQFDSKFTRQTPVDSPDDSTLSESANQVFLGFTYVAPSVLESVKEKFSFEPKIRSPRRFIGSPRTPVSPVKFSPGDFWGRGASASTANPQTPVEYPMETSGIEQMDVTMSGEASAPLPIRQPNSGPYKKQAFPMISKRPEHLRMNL
Assay [10] shares this target. To be noted: at 1 µM.
The target of assay [11] is T1, 3-phosphoinositide-dependent protein kinase 1 (Homo sapiens) (UniProt O15530).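 Note: values are mean inhibition of PDK1.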
T1 sequence (whole entry): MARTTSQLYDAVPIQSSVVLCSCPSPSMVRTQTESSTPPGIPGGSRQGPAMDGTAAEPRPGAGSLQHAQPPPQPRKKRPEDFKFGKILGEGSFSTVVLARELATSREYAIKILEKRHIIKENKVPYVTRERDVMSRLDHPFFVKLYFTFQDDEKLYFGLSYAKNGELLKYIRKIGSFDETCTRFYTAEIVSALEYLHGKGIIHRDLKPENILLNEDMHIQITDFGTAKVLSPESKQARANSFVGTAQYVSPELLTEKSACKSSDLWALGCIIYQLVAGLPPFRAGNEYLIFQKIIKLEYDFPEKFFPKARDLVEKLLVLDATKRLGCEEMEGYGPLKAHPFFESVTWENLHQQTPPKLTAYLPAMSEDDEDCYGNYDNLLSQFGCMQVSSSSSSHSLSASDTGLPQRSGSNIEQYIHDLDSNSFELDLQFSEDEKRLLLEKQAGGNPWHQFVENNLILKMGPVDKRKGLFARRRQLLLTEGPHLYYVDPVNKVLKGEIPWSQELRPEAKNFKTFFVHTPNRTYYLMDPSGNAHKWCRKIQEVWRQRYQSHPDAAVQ
To be noted: at 0.1 µM.

For assay [12], the target named is cAMP-dependent protein kinase catalytic subunit alpha (Homo sapiens) (UniProt P17612). Particulars: at 0.1 µM.
Assay [13] has the same target. To be noted: at 1 µM.
For assay [14], the target named is Protein kinase C alpha type (Homo sapiens) (UniProt P17252). To be noted: at 0.1 µM.
Assay [15] has the same target. Particulars: at 1 µM.
For assay [16], the target named is Protein kinase C beta type (Homo sapiens) (UniProt P05771). Particulars: at 0.1 µM.
The target is the same in assay [17]. To be noted: at 1 µM.
Assay [18] concerns the target Protein kinase C eta type (Homo sapiens) (UniProt P24723). To be noted: at 0.1 µM.
The target is the same in assay [19]. To be noted: at 1 µM.
The target in assay [20] is Protein kinase C gamma type (Homo sapiens) (UniProt P05129). To be noted: at 0.1 µM.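 Note: values are mean percent inhibition of PKC gamma.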

In general, inhibition refers to the relative decrease from the control value, in per cent.

Sequence of Serine/threonine-protein kinase MRCK alpha (Homo sapiens) (Q5VT25 whole entry): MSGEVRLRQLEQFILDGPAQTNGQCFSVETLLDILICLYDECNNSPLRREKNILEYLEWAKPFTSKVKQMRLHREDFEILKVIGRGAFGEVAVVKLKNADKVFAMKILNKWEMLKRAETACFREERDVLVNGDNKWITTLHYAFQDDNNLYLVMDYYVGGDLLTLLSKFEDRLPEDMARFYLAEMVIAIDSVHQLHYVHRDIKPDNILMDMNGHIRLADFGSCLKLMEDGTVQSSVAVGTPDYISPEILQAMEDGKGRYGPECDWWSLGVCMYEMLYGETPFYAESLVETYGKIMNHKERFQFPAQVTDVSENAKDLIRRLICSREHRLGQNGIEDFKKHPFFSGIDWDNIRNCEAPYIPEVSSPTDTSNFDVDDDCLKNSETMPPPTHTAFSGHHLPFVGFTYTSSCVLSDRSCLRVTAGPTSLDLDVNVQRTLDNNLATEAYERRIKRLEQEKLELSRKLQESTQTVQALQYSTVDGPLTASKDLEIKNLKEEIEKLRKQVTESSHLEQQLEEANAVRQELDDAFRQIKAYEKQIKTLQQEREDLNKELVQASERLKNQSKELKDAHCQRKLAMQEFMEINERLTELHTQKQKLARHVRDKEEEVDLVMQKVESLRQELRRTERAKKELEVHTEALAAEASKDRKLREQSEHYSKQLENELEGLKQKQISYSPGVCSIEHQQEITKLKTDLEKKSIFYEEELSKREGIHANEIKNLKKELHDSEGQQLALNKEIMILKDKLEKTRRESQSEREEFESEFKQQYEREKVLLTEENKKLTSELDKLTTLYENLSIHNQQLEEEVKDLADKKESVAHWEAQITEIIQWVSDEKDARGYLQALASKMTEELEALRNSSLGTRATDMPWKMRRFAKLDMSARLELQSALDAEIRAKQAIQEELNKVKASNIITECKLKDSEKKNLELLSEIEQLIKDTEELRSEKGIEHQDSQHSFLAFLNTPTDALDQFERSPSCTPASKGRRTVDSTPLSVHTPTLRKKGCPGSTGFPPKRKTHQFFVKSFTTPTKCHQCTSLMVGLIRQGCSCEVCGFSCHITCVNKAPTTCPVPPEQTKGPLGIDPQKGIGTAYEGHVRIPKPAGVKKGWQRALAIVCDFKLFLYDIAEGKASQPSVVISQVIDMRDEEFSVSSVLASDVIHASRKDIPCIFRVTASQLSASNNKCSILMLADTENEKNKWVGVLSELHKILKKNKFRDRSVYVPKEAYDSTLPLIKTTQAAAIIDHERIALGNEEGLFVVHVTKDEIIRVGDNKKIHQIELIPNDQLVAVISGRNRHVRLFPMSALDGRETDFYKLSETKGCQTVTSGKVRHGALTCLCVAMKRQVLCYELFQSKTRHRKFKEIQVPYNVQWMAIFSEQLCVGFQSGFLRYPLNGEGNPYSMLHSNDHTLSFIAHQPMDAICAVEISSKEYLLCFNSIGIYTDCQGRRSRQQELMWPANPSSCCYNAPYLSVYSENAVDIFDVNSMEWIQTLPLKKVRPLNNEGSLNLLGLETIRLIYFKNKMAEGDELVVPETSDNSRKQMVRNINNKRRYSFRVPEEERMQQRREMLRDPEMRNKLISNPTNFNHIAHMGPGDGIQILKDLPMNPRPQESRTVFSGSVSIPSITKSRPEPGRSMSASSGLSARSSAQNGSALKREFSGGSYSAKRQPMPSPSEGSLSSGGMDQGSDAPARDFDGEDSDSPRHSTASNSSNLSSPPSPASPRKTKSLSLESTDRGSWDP
Sequence of Protein kinase C eta type (Homo sapiens) (P24723 whole entry): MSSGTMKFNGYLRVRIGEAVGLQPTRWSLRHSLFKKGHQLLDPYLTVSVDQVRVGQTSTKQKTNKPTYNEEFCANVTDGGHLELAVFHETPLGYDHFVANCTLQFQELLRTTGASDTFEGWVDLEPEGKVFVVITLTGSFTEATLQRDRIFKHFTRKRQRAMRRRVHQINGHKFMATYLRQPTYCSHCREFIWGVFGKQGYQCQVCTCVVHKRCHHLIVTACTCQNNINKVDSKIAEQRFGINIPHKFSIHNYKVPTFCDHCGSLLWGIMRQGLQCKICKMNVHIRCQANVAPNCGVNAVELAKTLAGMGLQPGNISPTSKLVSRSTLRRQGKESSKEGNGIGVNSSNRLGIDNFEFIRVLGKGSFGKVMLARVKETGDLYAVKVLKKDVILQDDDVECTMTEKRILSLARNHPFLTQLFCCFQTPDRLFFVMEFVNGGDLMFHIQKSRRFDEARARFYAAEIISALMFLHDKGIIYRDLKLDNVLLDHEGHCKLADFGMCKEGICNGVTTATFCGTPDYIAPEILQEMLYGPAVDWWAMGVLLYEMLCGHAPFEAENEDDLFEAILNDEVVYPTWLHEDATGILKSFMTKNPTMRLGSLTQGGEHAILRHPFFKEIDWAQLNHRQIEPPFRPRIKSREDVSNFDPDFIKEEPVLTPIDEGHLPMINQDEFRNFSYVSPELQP

With `CCn1c(-c2nonc2N)nc2c(C#CC(C)(C)O)nc(OC[C@H](N)c3ccccc3)cc21`, the inhibition in assay [1] worked out at 11.8%; in assay [2], 36.3%; in [3], 3.04%; in assay [4] it was 26.6%; in assay [5], 3.37%; in assay [6], 17.7%. Further, the inhibition in [7] was 3.75%; in [8], 20.5%; in assay [9] it was 4.66%; in assay [10] it was 33.1%; in [11] it was 0.94%; in [12] it was 81.3%. In addition, the inhibition in [13] was 82.5%; in [14], 3.82%; in assay [15], 32.3%; in assay [16], 32.7%; in [17] it was 67.3%; in [18], 97.9%. The figures for the inhibition in [19] and in assay [20] were 97.1% and 8.83%, respectively.

On to `Nc1nc(-c2cccc(Cl)c2)c(-c2ccc3ncccc3n2)s1`, for which the inhibition in assay [1] was -0.36%; in assay [2], 5.58%; in [3] it was -0.33%; in assay [4] it was 0.87%; in assay [5], 9.72%; in assay [6], 9.28%. Besides, the inhibition was found to be 2.91% in assay [7]; 3.45% in [8]; 1.21% in assay [9]; 3.77% in assay [10]; 0.49% in [11]; 2.34% in assay [12]. Moreover, the inhibition in assay [13] worked out at 4.12%; in assay [14] it was 1.05%; in assay [15], 1.4%; in assay [16] it was 2.33%; in assay [17] it was 4.87%; in [18], 5.47%. Besides, the inhibition in assay [19] turned out to be 7.42%; in assay [20] it was 1.18%.

On to `O=C(Nc1n[nH]c2cc(-c3ccc(F)cc3)ccc12)C1CC1`, for which the inhibition in [1] worked out at 0.19%; in assay [2], 0.87%; in [3], 0.84%; in [4], 5.66%; in assay [5], 13.8%; in assay [6], 13.6%. The inhibition in assay [7] came out at 6.38%; in [8], 8.25%; in [9], 2%; in [10] it was 2.94%; in [11] it was 1.87%; in assay [12], 1.56%. For the same compound, the inhibition amounted to 5.1% in assay [13]; 0.82% in assay [14]; 2.18% in assay [15]; 2.92% in assay [16]; 6.56% in [17]; 3.22% in assay [18]. Also, the figures for the inhibition in assay [19] and in assay [20] were 6.59% and 3.26%, respectively.

In the case of `COc1ccc(-c2cc3c(N)ncnc3o2)cc1`, the inhibition is 1.37% in [1]; -2.67% in assay [2]; 1.33% in [3]; -0.07% in [4]; -2.51% in [5]; -3.04% in assay [6]. The inhibition is -0.05% in assay [7]; -0.35% in assay [8]; -0.5% in assay [9]; -0.54% in assay [10]; -0.95% in assay [11]; -0.06% in assay [12]. For the same compound, the inhibition was 0.18% in assay [13]; -0.88% in [14]; 3% in [15]; -0.74% in assay [16]; -2.12% in assay [17]; -4.39% in assay [18]. The inhibition in [19] was -1.49%; in [20] it was 0.2%.

As for `CCc1nn2ncccc2c1-c1ccnc(NC2CC2)n1`, the inhibition is 3.74% in assay [1]; 2.27% in assay [2]; 1.18% in assay [3]; 2.16% in [4]; 0.41% in assay [5]; 1.19% in assay [6]. The inhibition in [7] is 1.26%; in [8] it was 3.44%; in [9], 1.12%; in assay [10], 2.51%; in [11], 1.73%; in assay [12] it was 0.78%. Also, the inhibition in assay [13] worked out at 1.73%; in assay [14], 0.35%; in [15], 1.73%; in assay [16], 1.02%; in assay [17], 2.65%; in assay [18], 0.47%. For the same compound, the inhibition came out at 0.53% in assay [19] and 0.95% in assay [20].

Regarding `CCOc1ccc2c(-c3ccnc(Nc4cccc(C(F)(F)F)c4)n3)cnn2n1`, the inhibition in assay [1] is -4.67%; in assay [2], -1.89%; in [3], -0.48%; in assay [4] it was -1.84%; in assay [5], 0.66%; in assay [6], -1.09%. In addition, the inhibition was 1.4% in assay [7]; -0.01% in [8]; 0.31% in [9]; -0.17% in assay [10]; -2.03% in assay [11]; 1.32% in assay [12]. In addition, the inhibition turned out to be 1.22% in assay [13]; 0.95% in assay [14]; 0.74% in [15]; 0.58% in assay [16]; 0.67% in [17]; 0.98% in assay [18]. Also, the inhibition in assay [19] is -0.29%; in [20] it was 4.45%.

As for `COC(=O)Nc1nc2ccc(S(=O)(=O)c3ccc(NC(=O)Nc4cc(C(F)(F)F)ccc4F)cc3)cc2[nH]1`, the inhibition in assay [1] was 0.58%; in assay [2], -0.35%; in assay [3], 1.96%; in [4], 1.32%; in [5], 2.41%; in [6] it was 1.23%. In addition, the inhibition is 0.77% in assay [7]; 4.31% in assay [8]; 2.42% in [9]; 0.71% in assay [10]; 1.73% in assay [11]; 1.93% in assay [12]. Further, the inhibition in assay [13] was 1.3%; in [14] it was 0.42%; in [15] it was -0.51%; in assay [16] it was 0.31%; in assay [17] it was 0.32%; in [18] it was 0.95%. In addition, the inhibition in assay [19] was 2.18%; in assay [20] it was 0.47%.
